Screens: PubChem, National Center for Advancing Translational Sciences (NCATS)
TSG101-PTAP inh: qHTS Assay for Iinhibitors of HIV-1 Budding by Blocking the Interaction of PTAP/TSG101. Tumor susceptibility gene 101 protein (Homo sapiens), Q99816. Fluorescence polarization, FITC-PTAP peptide / Tsg101 binding. Potency, µM (series often up to 115 µM), without a hit: at the highest dose activity change, negative = inhibition, usual class: inhibitors. 340,000 tested, under 10 active. AID 493005, 2010; active means well fitted inhibition curve with a large enough effect in the main read-out, with a control signal flat, not every such curve was filed as active; inconclusive means small, poorly fitted or top-dose-only effect, or effect the other way, or a change in a side signal; inactive means no such curve, though single readings can be large or run the other way; further: % of control where 0% means no effect
Target sequence (Q99816 whole entry, looked up): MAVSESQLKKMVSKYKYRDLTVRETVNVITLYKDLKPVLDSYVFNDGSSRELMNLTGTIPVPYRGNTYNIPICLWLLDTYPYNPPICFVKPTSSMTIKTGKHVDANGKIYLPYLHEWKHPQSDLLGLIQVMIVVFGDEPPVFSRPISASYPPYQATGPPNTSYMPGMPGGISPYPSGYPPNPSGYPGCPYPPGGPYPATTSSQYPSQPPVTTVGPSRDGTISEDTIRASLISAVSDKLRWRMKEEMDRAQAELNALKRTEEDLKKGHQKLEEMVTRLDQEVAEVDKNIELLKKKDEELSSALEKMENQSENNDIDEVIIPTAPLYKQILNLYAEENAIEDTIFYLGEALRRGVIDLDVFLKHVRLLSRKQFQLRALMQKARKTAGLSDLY
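Compounds were pin-transferred onto Tsg101 binding domain (10 uM final) in HEPES pH 7.5 buffer, then FITC-PTAP peptide was added at 50 nM final. After 20 min at RT, polarization reported peptide displacement across a qHTS concentration series.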
SW480 rereplic: A quantitative high throughput screen for small molecules that induce DNA re-replication in SW480 colon adenocarcinoma cells; Potency, µM (top dose mostly 46.1 µM), inactives show at the highest dose re-replication activation, hits mostly activators; actives 1.8% (n = 340,000); SW480 DNA re-replication, Hoechst DNA content imaging, 48 h; further: % of control where 0% means no effect; nearly all actives have a fitted effect of over 55% in size
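Image-based DNA-content assay: after two days of treatment, nuclei were labelled with the DNA dye Hoechst and imaged, and hits were compounds raising the count of nuclei showing high fluorescence intensity.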
KB-3-1 tox: qHTS assay for MDR1-selective chemotherapeutics: Primary screen using the parental adenocarcinoma cell KB-3-1 | KB-3-1 viability, CellTiter-Glo ATP luminescence, 72 h | Potency, µM (top dose mostly 46.1 µM), most hits filed as cytotoxic | actives 1.4% (n = 400,000); further: on the % scale 0 is the no-effect control and ±100 the full control effect; nearly all actives have a fitted effect of over 60% in size
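Parental KB-3-1 adenocarcinoma cells in phenol-red-free DMEM with 10% FBS were pin-treated with compounds at several concentrations, incubated 72 h at 37 °C, and viability read by CellTiter-Glo luminescence; concentration-effect curves were fitted after normalization.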
PINK1 modulator: A Quantitative High throughput Screen to Identify Chemical Modulators of PINK1 Expression; AID 624263, 2012; Potency, µM (top dose mostly 76.6 µM), without a hit: at the top dose activation (PINK1 increase), hits mostly activators; PINK1 immunofluorescence, high-content cytometry, 24 h; actives 0.2% (n = 410,000); active means well fitted activation curve with a large enough effect; inconclusive means small, poorly fitted or top-dose-only effect; cell line not stated here; further: % of control where 0% means no effect; nearly all actives have a fitted effect of over 65% in size
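Cells are seeded, rested 12 hours, then given compound at five concentrations or DMSO for 24 hours. After fixation, blocking and antibody staining, PINK1 amount and mitochondrial localization are scored; CCCP serves as control.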
MCF10A rereplic: A quantitative high throughput screen for small molecules that induce DNA re-replication in MCF 10a normal breast cells; actives 2.9% (n = 350,000); Potency, µM (highest dose often 46.1 µM), inactives show at the highest dose activity, positive = re-replication, most hits filed as activators; AID 624296, 2012; MCF 10A DNA re-replication, Hoechst nuclear intensity, 48 h; further: % of control where 0% means no effect; nearly all actives have a fitted effect of over 50% in size
KB-V1 MDR tox: qHTS assay for MDR1-selective chemotherapeutics: Primary screen using the drug-selected MDR subline cells KB-V1; KB-V1 MDR cells viability, CellTiter-Glo, 72 h; Potency, µM (doses to about 46.1 µM), actives largely listed as cytotoxic; actives 3.4% (n = 400,000); AID 1347076, 2019; further: on the % scale 0 is the no-effect control and ±100 the full control effect; nearly all actives have a fitted effect of over 60% in size
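Cytotoxicity via CellTiter-Glo luminescence after 72 h compound exposure at 37 degrees C. Cells: drug-selected KB-V1 line, DMEM phenol-red free plus 10% FBS. Compounds tested at multiple concentrations; normalized data fitted to concentration-effect curves.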
Numbers without * were called inactive; i = inactive; ? = inconclusive; nt = no result shown; [ ] = remark or other dose. Compounds with a hit are over-represented: about 6.8% of the library has one in this group of screens. Unless noted, the call rests on the fitted dose curve; in most records, active means well fitted curve in the direction sought with a large enough effect; inconclusive means small, poorly fitted or top-dose-only effect, or another doubt; inactive means no such curve, though single readings can be large; an effect the other way counts as inactive or inconclusive. Potency means the concentration at half of the fitted maximal effect.

SMILES	TSG101-PTAP inh	SW480 rereplic	KB-3-1 tox	PINK1 modulator	MCF10A rereplic	KB-V1 MDR tox
CCOC(=O)c1c(NC(=O)CSc2nnc(CNC(=O)c3ccco3)n2C)sc2c1CCC2	-4.1%	4.1%	i	-4.6%[38.3 µM]	5.8%	20.6µM*
CN(NS(=O)(=O)c1ccc(Br)cc1)c1nc(C(F)(F)F)nc2ccccc12	0.6%	5.2%	?	15.8µM*	16.3%	?
CSC(=Nc1ccccc1)N=C(SCc1ccccc1)N(C)C	-2.5%	7.31µM*	4.11µM*	-6.9%	?	5.8µM*
O=C(/C=C/c1cccc([N+](=O)[O-])c1)n1cnc2ccccc21	-3.3%	5.8µM*	?	-1.4%	3.66µM*	?
Cc1cccc(OCC(=O)Nc2ccccc2C(=O)OCc2cc(=O)n3nc(C)sc3n2)c1	nt	nt	nt	0.3%	nt	nt
COc1ccc(OC)c(CC2C(=O)Nc3ccc(Br)cc32)c1 (stereo not given)	nt	nt	nt	3.7%	nt	nt
CCN(CC)c1ccc(NC(=O)c2ccccc2F)cc1	-4.5%	18.4µM*	16.4µM*	6.4%	?	?
CC(=O)N1N=C2c3ccccc3CCC2C1c1cccs1 (stereo not given)	1.4%	-11.7%	i	-0.4%	-2.2%	i
Cc1ccc(/C=N/NC(=O)c2cc(C3CC3)nc3ccccc23)o1	-2.0%	20.6µM*	?	7.5%	5.8µM*	?
COc1cc(OC)c2c(-c3cccc(-c4ccc(OC(F)(F)F)cc4)c3)cc(=O)oc2c1	-0.6%	-67.7%	i	-1.1%	-2.4%	i
COc1ccc(Nc2c3c(nc4ccccc24)CCC3)c(OC)c1	-0.5%	?	20.6µM*	?	?	4.11µM*
COc1cccc(/C=c2\s/c(=C/C(=O)c3ccc(C)cc3)[nH]c2=O)c1OC	-3.5%	-4.1%	i	?	13.8%	?
COc1cccc(CN2C(=O)NC(C)(C3CCN(Cc4cc(F)cc(F)c4)CC3)C2=O)c1OC (stereo not given)	nt	nt	nt	-0.1%	nt	nt
CC1CCN(S(=O)(=O)c2ccc(NC(=O)c3ccncc3)cc2)CC1	-3.2%	-6.8%	16.4µM*	1.0%	?	?
